Measured values taken from PubChem BioAssay (NCI).
This is part of a sample that, as a whole, favours compounds with a hit. Of some 83,000 tested, about 20% had one in any assay.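 Treatment: one concentration, 48 hours, 96-well format. Scoring: percent growth, with anything below 10 considered active.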 Activity calls are given as the source filed them.

Experiments:
Test in all cases: NCI-60 one-dose screen, 48 h (100 = growth as untreated, 0 = no growth, -100 = all killed)
[1] = test system: NCI-H23 lung; settings: 10 µM unless noted
[2] = test system: NCI-H226 lung; settings: 10 µM unless noted
[3] = test system: NCI-H322M lung; settings: 10 µM unless noted
[4] = test system: HOP-62 NSCLC; settings: 10 µM unless noted
[5] = test system: NCI-H460 lung; settings: 10 µM unless noted
[6] = test system: HOP-92 NSCLC; settings: 10 µM unless noted
[7] = test system: NCI-H522 lung; settings: 10 µM unless noted
[8] = test system: A549/ATCC NSCLC; settings: 10 µM unless noted
[9] = test system: 786-0 renal; settings: 10 µM unless noted
[10] = test system: COLO 205 colon; settings: 10 µM unless noted
[11] = test system: DU-145 prostate; settings: 10 µM unless noted
[12] = test system: K-562 leukemia; settings: 10 µM unless noted
[13] = test system: MALME-3M melanoma; settings: 10 µM unless noted
[14] = test system: MDA-MB-231 breast; settings: 10 µM unless noted
[15] = test system: RXF 393 renal; settings: 10 µM unless noted
[16] = test system: SF-268 CNS; settings: 10 µM unless noted
[17] = test system: SF-295 CNS; settings: 10 µM unless noted
[18] = test system: SF-539 CNS; settings: 10 µM unless noted
[19] = test system: UACC-257 melanoma; settings: 10 µM
[20] = test system: M14 melanoma; settings: 10 µM unless noted

Measured: growth

Cn1cc2c(c1)-c1c(sc3nc(-c4ccc(NC(=O)Nc5cc(C(C)(C)C)on5)cc4)cn13)CC2
inactive: [1] 50.7% | [2] 51.8% | [3] 75.6% | [4] 16.7% | [5] 27.5% | [6] 42.8% | [7] 81.5% | [8] 64.5% | [10] 45.6% | [11] 57.9% | [12] 15.3% | [13] 66.2% | [14] 49.8% | [16] 50.5% | [18] 22.3% | [19] 93.1% | [20] 60.5%
active: [9] -3.49% | [15] -23.4% | [17] -41%

N#C/C(=C\c1ccc2ccccc2c1)C(=O)Nc1sc2c(c1C#N)CCC2
inactive: [1] 99.5% | [2] 94.1% | [3] 113% | [4] 106% | [5] 104% | [6] 81.4% | [7] 96.7% | [8] 98.4% | [9] 99.6% | [10] 115% | [11] 103% | [12] 96.2% | [13] 116% | [14] 98.1% | [15] 107% | [16] 103% | [17] 95.3% | [18] 102% | [19] 108% | [20] 106%

O=C1c2c(c3c4cc(Br)ccc4[nH]c3c3ccc4ccccc4c23)C(=O)N1CCN1CCNCC1
inactive: [1] 77.1% | [2] 87.6% | [3] 95.6% | [4] 60.9% | [5] 36.5% | [6] 82.5% | [7] 74.3% | [8] 54.4% | [9] 76.5% | [10] 86.5% | [11] 72.1% | [13] 80.5% | [14] 84.1% | [15] 82.8% | [16] 72.7% | [17] 73.6% | [18] 87.1% | [19] 98.3% | [20] 87.6%
active: [12] -25.7%

Cc1cn(-c2cc(NC(=O)c3cncc(C#Cc4cnc5ccc(OCCCS(C)(=O)=O)nn45)c3)cc(C(F)(F)F)c2)cn1
inactive: [3] 24.4% | [4] 25.5% | [5] 18.6% | [8] 48% | [9] 12.4% | [11] 12.6% | [12] 11% | [13] 11.7% | [14] 14.4% | [17] 54.6% | [19] 64.4% | [20] 18%
active: [1] -5.32% | [2] 4.42% | [6] -34.5% | [7] 3.59% | [10] -30.3% | [15] -74.5% | [16] -5.33% | [18] 6.3%

O=C1[C@@H]2Cc3c([nH]c4ccccc34)[C@H](c3c(Cl)cccc3Cl)N2C(=O)CN1C1CCN(Cc2c(F)cccc2F)CC1
inactive: [1] 92.9% | [2] 78.7% | [3] 89.1% | [4] 92.9% | [5] 55.6% | [6] 75.9% | [7] 93% | [8] 92.3% | [9] 99.2% | [10] 90.6% | [11] 58.8% | [12] 66.3% | [13] 64.9% | [14] 69% | [15] 65.4% | [16] 76.1% | [17] 101% | [18] 52.2% | [19] 99.1% | [20] 75.2%

Cc1ccc(Nc2ncnc3c2c(C)nn3-c2ccc([N+](=O)[O-])cc2)cc1
inactive: [1] 77.3% | [3] 88.5% | [4] 60.3% | [5] 30.7% | [6] 111% | [7] 74.8% | [8] 45.1% | [9] 86.9% | [10] 72.2% | [11] 89.4% | [12] 69.1% | [13] 84.7% | [14] 80.8% | [15] 60.8% | [16] 79.1% | [17] 69.7% | [18] 74.4% | [19] 93.3% | [20] 80.6%
active: [2] 8.18%

CC1CCc2c(sc3nc(SCC(=O)N/N=C/c4ccc(Cl)cc4)n(-c4ccccc4)c(=O)c23)C1 (stereo not given)
inactive: [1] 90.7% | [2] 91% | [3] 98.1% | [4] 78.4% | [5] 107% | [6] 107% | [7] 93.6% | [8] 101% | [9] 96.5% | [10] 135% | [11] 97.8% | [12] 100% | [13] 99% | [14] 89.5% | [16] 81.6% | [17] 95.2% | [18] 90% | [19] 102% | [20] 102%
active: [15] -2.72%
